According to the supplement of paper PMC9135407:
Values joined by “and” are separate entries in the source; they are usually repeats but may differ in a detail not shown here. Identical values can stand only once. Counter-ions that a name gives are not always drawn. Screen size: about 5,800 compounds; about 620 (11%) showed activity. The sample as a whole holds a higher share of actives than the screen did. A number with no mark means an inactive call.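 Rule for the calls: active = score above a cut-off or among the top three wells of a plate; in these data no inactive exceeds 0.85.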

Tested on: primary human hepatic stellate cells (donor 1)
Assay: scaled lipid accumulation score (0 = DMSO-like, 1 = nortriptyline-like); higher = stronger HSC inactivation (lipid re-accumulation), active = hit call of the paper
Conditions: 48 h
[1] = library stock concentration: 3.33 mM
[2] = library stock concentration: 80 uM
[3] = library stock concentration: 400 uM
[4] = library stock concentration: 2 mM
[5] = library stock concentration: 10 mM
[6] = library stock concentration: 1 mM

For `COc1cc2ncnc(Sc3nnc(C)s3)c2cc1OC`, the “scaled lipid accumulation score” value [1] was at most -0.009.

In the case of `C=CC(=O)Nc1cc(NC(=O)c2ccc(C)c(NC(=O)c3ccno3)c2)cc(C(F)(F)F)c1`, the “scaled lipid accumulation score” value [2] was at most 0, the “scaled lipid accumulation score” value [3] was at most 0 and the “scaled lipid accumulation score” value [4] was at most 0. The “scaled lipid accumulation score” value [5] was 0.311.

For `Nc1ncnc2nc(-c3ccc(N4CCOCC4)nc3)cc(-c3cccc(Br)c3)c12` [ABT 702 dihydrochloride], the “scaled lipid accumulation score” value [5] was 0.275.

For `Nc1ncnc2nc(-c3ccc(N4CCOCC4)nc3)cc(-c3cccc(Br)c3)c12` [listing 1 of 2 here], the “scaled lipid accumulation score” value [2] was at most -0.001, the “scaled lipid accumulation score” value [3] was 0.008 and the “scaled lipid accumulation score” value [4] was at most -0.001.

`Nc1ccc(-c2cccc3c(=O)cc(N4CCOCC4)oc23)cc1` was tested, and the “scaled lipid accumulation score” value [5] was at most -0.001.

`Nc1ncnc2nc(-c3ccc(N4CCOCC4)nc3)cc(-c3cccc(Br)c3)c12` [listing 2 of 2 here] was tested, and the “scaled lipid accumulation score” value [5] was 0.982 (active).

In the case of `O=C(CCBr)N1CCN(C(=O)CCBr)CC1` [Pipobroman], the “scaled lipid accumulation score” value [5] was at most -0.027.

In the case of `S=C=Nc1cccc(NC(=S)NCCCCNC(=S)Nc2cccc(N=C=S)c2)c1`, the “scaled lipid accumulation score” value [1] was 0.004 and the “scaled lipid accumulation score” value [5] was 0.023.

`CCNC(=O)c1noc(-c2cc(C(C)C)c(O)cc2O)c1-c1ccc(CN2CCOCC2)cc1` [listing 1 of 2 here] was tested, and the “scaled lipid accumulation score” value [1] was 0.91 (active).

For `CCNC(=O)c1noc(-c2cc(C(C)C)c(O)cc2O)c1-c1ccc(CN2CCOCC2)cc1` [listing 2 of 2 here], the “scaled lipid accumulation score” value [2] was 0.702, the “scaled lipid accumulation score” value [3] was 0.802 and the “scaled lipid accumulation score” value [4] was 0.808. For the same compound, the “scaled lipid accumulation score” value [5] was 0.831 and 0.776.

In the case of `CCNC(=O)c1noc(-c2cc(Cl)c(O)cc2O)c1-c1ccc(OC)cc1`, the “scaled lipid accumulation score” value [1] was 0.783 and the “scaled lipid accumulation score” value [5] was 0.741.

With `CN(C)[C@@H]1CCc2[nH]c3ccc(NC(=O)c4ccc(F)cc4)cc3c2C1.Cl` the “scaled lipid accumulation score” value [5] was 1.37 (active).

With `CN(C1CCc2c(c3ccccc3n2CC(=O)O)C1)S(=O)(=O)c1ccc(F)cc1` (stereo not drawn) the “scaled lipid accumulation score” value [6] was 0.083.

With `CN(C)CC(=O)Nc1ccc2[nH]c(=O)c3ccccc3c2c1` the “scaled lipid accumulation score” value [1] was ≤ 0 and ≤ -0.009 and the “scaled lipid accumulation score” value [5] was 0.59 and 0.025.

In the case of `CCCCCCCCCCCCCCCC(O)C(N)CO` (racemic) [DL-Dihydrosphingosine], the “scaled lipid accumulation score” value [6] was at most -0.021.

`NC(=O)c1cnc(N[C@@H]2CCCC[C@@H]2N)nc1Nc1cccc(-n2nccn2)c1` was tested, and the “scaled lipid accumulation score” value [2] was at most 0, the “scaled lipid accumulation score” value [3] was 0.015 and the “scaled lipid accumulation score” value [4] was 0.218. The “scaled lipid accumulation score” value [1] was 0.214 and the “scaled lipid accumulation score” value [5] was 0.215 and 0.449.

In the case of `Cc1cc(O)cc(C)c1Cl` [Chloroxylenol], the “scaled lipid accumulation score” value [5] was at most 0.

For `C[C@H]1c2cccc(O)c2C(O)=C2C(=O)[C@]3(O)C(O)=C(C(N)=O)C(=O)[C@@H](N(C)C)[C@@H]3[C@@H](O)[C@@H]21` [Doxycycline Hyclate], the “scaled lipid accumulation score” value [1] was at most 0 and the “scaled lipid accumulation score” value [5] was at most -0.001.

For `CC(C)OC(=O)CCC/C=C\C[C@@H]1[C@@H](/C=C/[C@@H](O)CCc2ccccc2)[C@H](O)C[C@@H]1O` [17-phenyl trinor Prostaglandin F2.alpha. isopropyl ester], the “scaled lipid accumulation score” value [6] was at most 0.

With `CC(C)Nc1ncccn1` the “scaled lipid accumulation score” value [5] was at most 0.

For `C(=C\c1ccccc1)/CN1CCN(C(c2ccccc2)c2ccccc2)CC1` [Cinnarazine], the “scaled lipid accumulation score” value (library stock concentration: 5.4 mM) was 0.328 and the “scaled lipid accumulation score” value [5] was 0.423.

With `COc1ccc(-c2cc(C(F)F)nn2-c2ccc(S(N)(=O)=O)cc2)cc1F` [Deracoxib] the “scaled lipid accumulation score” value (library stock concentration: 5 mM) was at most 0.

`CCCCC/C=C\C/C=C\C/C=C\CCCCC(=O)OC` [.gamma.-Linolenic Acid methyl ester] was tested, and the “scaled lipid accumulation score” value [6] was at most 0.

With `O=C(O)CCCCCC[C@@H]1[C@@H](CC[C@@H](O)CCc2cccc(C(F)(F)F)c2)[C@H](O)C[C@@H]1O` the “scaled lipid accumulation score” value [6] was at most 0.

`CCCCC(C)(C)[C@H](O)/C=C/[C@H]1[C@H](O)CC(=O)[C@@H]1CC(=O)CCCCC(=O)O` [16,16-dimethyl-6-keto Prostaglandin E1] was tested, and the “scaled lipid accumulation score” value [6] was at most 0.

With `CC[C@]1(O)C[C@H]2CN(CCc3c([nH]c4ccccc34)[C@@](C(=O)OC)(c3cc4c(cc3OC)N(C=O)[C@H]3[C@@](O)(C(=O)OC)[C@H](OC(C)=O)[C@]5(CC)C=CCN6CC[C@]43[C@@H]65)C2)C1.O=S(=O)(O)O` [Vincristine sulfate] the “scaled lipid accumulation score” value [5] was 1.36 (active).

With `CCC1(O)CC2CN(CCc3c([nH]c4ccccc34)[C@@](C(=O)OC)(c3cc4c(cc3OC)N(C=O)C3[C@]45CCN4CC=C[C@@](CC)([C@@H](OC(C)=O)[C@]3(O)C(=O)OC)[C@H]45)C2)C1.O=S(=O)(O)O` (stereo partly drawn) [Vincristine sulfate] the “scaled lipid accumulation score” value [5] was 0.897 (active).

With `CC[C@]1(O)C[C@@H]2CN(CCc3c([nH]c4ccccc34)[C@@](C(=O)OC)(c3cc4c(cc3OC)N(C=O)[C@H]3[C@@](O)(C(=O)OC)[C@H](OC(C)=O)[C@]5(CC)C=CCN6CC[C@]43[C@@H]65)C2)C1.O=S(=O)(O)O` the “scaled lipid accumulation score” value [5] was 1.47 (active).

In the case of `CC[C@]1(O)C[C@H]2CN(CCc3c([nH]c4ccccc34)[C@@](C(=O)OC)(c3cc4c(cc3OC)N(C=O)[C@H]3[C@@](O)(C(=O)OC)[C@H](OC(C)=O)[C@]5(CC)C=CCN6CC[C@]43[C@@H]65)C2)C1` [Vincristine], the “scaled lipid accumulation score” value [1] was 0.004 and the “scaled lipid accumulation score” value [5] was 0.512.

In the case of `Cn1nc2c3c(cccc31)C(=O)c1ccccc1-2` [JNK Inhibitor, Negative Control], the “scaled lipid accumulation score” value [1] was at most 0.
